Consider 7 molecules from PubChem BioAssay (Tox21).

Assay [1] deals with Thyrotropin receptor (Homo sapiens) (UniProt P16473). As to the kind of experiment: qHTS assay to identify small molecule agonists of the thyroid stimulating hormone receptor (TSHR) signaling pathway (AID 1224843; calls by dose curve; also: nearly all actives have a fitted effect of over 45% in size). The gist of the method: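 Agonist-mode screen: TSHR HEK293 cells received test chemicals for half an hour at room temperature, then HTRF cAMP detection reagents for one hour prior to fluorescence measurement. Each chemical ran as a 15-concentration series, triplicated.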
Thyrotropin receptor (Homo sapiens), sequence (P16473 whole entry, looked up): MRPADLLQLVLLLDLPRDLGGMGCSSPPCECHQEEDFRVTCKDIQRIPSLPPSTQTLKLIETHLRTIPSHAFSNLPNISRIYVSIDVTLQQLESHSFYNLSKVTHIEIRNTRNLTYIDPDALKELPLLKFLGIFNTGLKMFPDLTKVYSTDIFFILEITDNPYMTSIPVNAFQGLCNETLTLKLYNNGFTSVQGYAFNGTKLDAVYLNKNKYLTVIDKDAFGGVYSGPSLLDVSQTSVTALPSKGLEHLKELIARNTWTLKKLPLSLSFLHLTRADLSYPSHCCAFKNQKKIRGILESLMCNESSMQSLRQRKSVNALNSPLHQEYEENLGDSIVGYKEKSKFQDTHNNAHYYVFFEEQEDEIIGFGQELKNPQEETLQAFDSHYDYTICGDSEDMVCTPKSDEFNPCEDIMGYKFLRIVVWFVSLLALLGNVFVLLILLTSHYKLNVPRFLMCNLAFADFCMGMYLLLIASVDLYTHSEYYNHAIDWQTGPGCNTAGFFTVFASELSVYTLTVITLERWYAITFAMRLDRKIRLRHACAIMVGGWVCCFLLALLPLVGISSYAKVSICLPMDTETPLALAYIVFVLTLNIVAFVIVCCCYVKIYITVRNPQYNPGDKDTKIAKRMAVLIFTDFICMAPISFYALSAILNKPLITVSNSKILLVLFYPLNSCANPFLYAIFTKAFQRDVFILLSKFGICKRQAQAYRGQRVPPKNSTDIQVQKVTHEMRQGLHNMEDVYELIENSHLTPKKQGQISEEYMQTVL
In general terms: Quantitative high-throughput screening tests each substance at several concentrations.

A short description of assay [2]: qHTS assay to identify small molecule agonists of the hypoxia (HIF-1) signaling pathway - cell viability counter screen (AID 1224844; calls by dose curve; also: nearly all actives have a fitted effect of over 50% in size). The gist of the method: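 Viability counter screen: HRE-bla ME-180 cells plated 5 hrs before compound addition, treated 17 hrs at 37C and 5% CO2, then CellTiter-Glo added after the FRET reporter read; luminescence after 30 min.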

The nature of assay [3]: qHTS assay to identify small molecule agonists of H2AX (AID 1224845; active = well fitted activation curve with a large enough effect in the signal ratio in the repeat runs, not every such curve was filed as active; the % refers to the signal ratio). The gist of the method: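 Wild-type CHO-K1 cells, plated overnight, exposed 3hr at 37C to 15 concentrations (0.76% DMSO final). Lysed, then HTRF anti-pH2AX (S139) cryptate and anti-H2AX-d2 antibodies, 24 hr room temperature; 665/620 nm emission read.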
Assay [4] in a line: qHTS assay to identify small molecule agonists of the hypoxia (HIF-1) signaling pathway (AID 1224846; active = well fitted activation curve with a large enough effect in the signal ratio in the repeat runs, not every such curve was filed as active; the % refers to the signal ratio). The gist of the method: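 Agonist mode reporter screen. ME-180 cells stably expressing bla under HRE control received test compounds in DMSO for 17 hrs (37C, 5% CO2), and beta-lactamase activity was then detected with the CCF4-AM FRET substrate.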
A short description of assay [5]: qHTS RealTime-Glo MT Cell Viability Assay in HepG2 cells - 24 hour (AID 1224867). Also: nearly all actives have a fitted effect of over 50% in size. The method, boiled down:
(§1)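 HepG2 cells (600/well) were dispensed with RealTime-Glo reagents, incubated 5 h at 37 °C, then treated with compounds in DMSO for up to 40 h. Nonlytic NanoLuc luminescence reflecting viable cells was read at each stated time point.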

The nature of assay [6]: qHTS RealTime-Glo MT Cell Viability Assay in HEK293 cells - 32 hour (AID 1224868). Also: top concentration of the series differs between compounds; nearly all actives have a fitted effect of over 50% in size. The gist of the method:
(§2)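 HEK293 cells seeded with NanoLuc/prosubstrate reagent, rested 5 h at 37 C, then dosed and kept at 37 C up to 40 h. Nonlytic real-time luminescence from viable cells read at 0, 8, 16, 24, 32 and 40 h.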

Assay [7] in a line: A CellTox Green Cytotoxicity Assay to monitor cytotoxicity in HEK293 cells - 0 hour (AID 1224869). Also: nearly all actives have a fitted effect of over 50% in size. The gist of the method: (§3)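 Dead-cell fluorescence measured kinetically: asymmetric cyanine dye, HEK293, 600 cells/well, 5 h settle, 23 nL cpd/DMSO, 37 C, reads 0–40 h every 8 h.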
The nature of assay [8]: qHTS RealTime-Glo MT Cell Viability Assay in HepG2 cells - 40 hour (AID 1224870). Also: nearly all actives have a fitted effect of over 50% in size. The gist of the method: (§4)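 HepG2 cells (600/well) mixed with RealTime-Glo MT reagent, settled 5 h at 37 C/5% CO2 before compound addition. Nonlytic NanoLuc luminescence from viable-cell prosubstrate reduction read repeatedly during 40 h treatment at 37 C.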
Assay [9] is described as follows: A CellTox Green Cytotoxicity Assay to monitor cytotoxicity in HEK293 cells - 40 hour (AID 1224871). Also: nearly all actives have a fitted effect of over 45% in size. The gist of the method:
as §3

Assay [10] can be described thus: qHTS RealTime-Glo MT Cell Viability Assay in HEK293 cells - 16 hour (AID 1224872). The method, boiled down:
as §2

Assay [11] in a line: qHTS RealTime-Glo MT Cell Viability Assay in HepG2 cells - 8 hour (AID 1224873). Also: nearly all actives have a fitted effect of over 55% in size. The method, boiled down: as §4
A short description of assay [12]: qHTS RealTime-Glo MT Cell Viability Assay in HEK293 cells - 40 hour (AID 1224874). Also: nearly all actives have a fitted effect of over 50% in size. Conditions: RealTime-Glo luminescence; max response: active compounds read low. The gist of the method: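 600 HEK293 cells per well, dispensed already mixed with RealTime-Glo MT reagents. Compound dosing came 5 h later. The same wells were read for luminescence at 0, 8, 16, 24, 32 and 40 h of exposure at 37 C.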

The nature of assay [13]: A CellTox Green Cytotoxicity Assay to monitor cytotoxicity in HEK293 cells - 24 hour (AID 1224875). Also: nearly all actives have a fitted effect of over 45% in size. The gist of the method: as §3
The nature of assay [14]: A CellTox Green Cytotoxicity Assay to monitor cytotoxicity in HepG2 cells - 16 hour (AID 1224876). Also: nearly all actives have a fitted effect of over 45% in size. The method, boiled down: (§5)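 First, HepG2 cells (600/well) mixed with reagent were plated; second, after 5 h at 37 C they received compounds via pintool; third, fluorescence was measured at 0 h through 40 h at 8 h intervals.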
Assay [15] is described as follows: qHTS RealTime-Glo MT Cell Viability Assay in HepG2 cells - 32 hour (AID 1224877). Also: nearly all actives have a fitted effect of over 55% in size. The gist of the method: as §1
Assay [16] is described as follows: A CellTox Green Cytotoxicity Assay to monitor cytotoxicity in HepG2 cells - 24 hour (AID 1224878). Also: nearly all actives have a fitted effect of over 45% in size. The method, boiled down: as §5
Assay [17] in a line: A CellTox Green Cytotoxicity Assay to monitor cytotoxicity in HepG2 cells - 40 hour (AID 1224879). Also: nearly all actives have a fitted effect of over 40% in size. The gist of the method:
as §5

A short description of assay [18]: qHTS assay to identify small molecule antagonists of the estrogen related receptor (ERR) signaling pathway from Tox21 library (AID 1224848). Also: nearly all actives have a fitted effect of over 50% in size. The gist of the method: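 Quantitative high-throughput format: ERR reporter cells (2,000/well) pre-incubated 6 h, treated 18 h at 37 C with compounds in DMSO alongside positive and negative controls, then read by ONE-Glo luminescence.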

A short description of assay [19]: qHTS assay to identify small molecule agonists of the estrogen related receptor (ERR) signaling pathway from Tox21 library (AID 1224849; calls by dose curve; also: nearly all actives have a fitted effect of over 15% in size). Conditions: ERR reporter cell line, ONE-Glo luciferase, 18 h; at 92.4 µM (top of the series) unless noted. The method, boiled down: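 Quantitative HTS in agonist format: NTP ERR cell line, compounds transferred in DMSO after 6 h plating, 18 h incubation at 37 C, ONE-Glo luminescence endpoint.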

Unmarked numbers belong to inactive results. Records with an inconclusive call do not appear. The source made the active and inactive calls. Unless noted, calls follow the shape of the dose curve; as a rule, active = well fitted curve in the direction sought with a large enough effect in the repeat runs; inconclusive = weak or mixed curves; inactive = no such curve, though single readings can be large; an effect the other way counts as inactive or inconclusive.
% is scaled to controls: 0 for no effect and ±100 for the full control effect.

Regarding `CCOC(=O)C(Br)c1ccccc1` (stereo unspecified), the Potency entry in [1], in assay [2], in assay [3], in [5], in assay [6] and in assay [7] was “inactive” in each case. Besides, the Potency result in [8], in assay [9], in assay [10], in assay [13], in [14] and in [15] was “inactive” throughout. The Potency result in assay [16] and in [17] was “inactive” each time. Also, the molecule was called inactive in assay [4] and in assay [11]. Also, the max response in assay [12] was 15.2%.
For `CCc1nnc(NS(=O)(=O)c2ccc(N)cc2)s1`, the Potency entry in assay [1], in [2], in assay [3], in assay [18], in [5] and in assay [6] was “inactive” each time. The Potency result in assay [7], in assay [8], in assay [9], in [10], in [13] and in [14] was “inactive” each time. In addition, the Potency entry in [15], in assay [16] and in [17] was “inactive” each time. Besides, the call in assay [4] and in assay [11] was inactive. The activity change, positive = activation in assay [19] is 2.74% [at 42.5 µM]. The max response in [12] is 6.63%.
Turning to `CN(CC1(C)CCCO1)S(=O)(=O)c1ccc(Cl)c(S(N)(=O)=O)c1` (stereo unspecified), the Potency result in [1], in [2], in [3], in assay [5], in assay [6] and in [7] was “inactive” throughout. For the same molecule, the Potency entry in [8], in assay [9], in assay [10], in [13], in assay [14] and in assay [15] was “inactive” throughout. Moreover, the Potency result in assay [16] and in assay [17] was “inactive” throughout. Moreover, in assay [4], the result was inactive. Also, in [12], the max response is 2.08%.
For the molecule `CC(C)OC(C)C`, the Potency result in assay [1], in assay [2], in assay [3], in assay [18], in [5] and in [6] was “inactive” throughout. For the same molecule, the Potency result in assay [7], in [8], in assay [9], in [10], in assay [13] and in [14] was “inactive” each time. The Potency result in assay [15], in assay [16] and in assay [17] was “inactive” throughout. Further, the outcome in [4] and in assay [11] was inactive. Further, in assay [19], the activity change, positive = activation is -8.47%. The max response in assay [12] was 20.1%.
In the case of `CC(C)(C)c1ccc(OC(=O)c2ccccc2O)cc1`, the Potency entry in [1], in [2], in [3], in assay [18], in [5] and in assay [6] was “inactive” each time. For the same molecule, the Potency entry in assay [7], in [8], in assay [9], in assay [10], in assay [13] and in assay [14] was “inactive” in each case. In addition, the Potency result in [15], in [16] and in [17] was “inactive” in each case. Moreover, the result in [4] and in assay [11] was inactive. In [19], the activity change, positive = activation was 132% (active). For the same molecule, the max response in [12] is -15.3%.
On to `COC(=O)C(C)O` (stereo unspecified), for which the Potency result in assay [1], in assay [2], in assay [3], in assay [5], in assay [6] and in assay [7] was “inactive” in each case. Besides, the Potency result in assay [8], in assay [9], in [10], in assay [13], in assay [14] and in assay [15] was “inactive” each time. The Potency entry in assay [16] and in assay [17] was “inactive” in each case. In addition, the result in assay [4] and in [11] was inactive. The max response in assay [12] was 3.12%.
Consider `CN1CCC[C@@H]1Cc1c[nH]c2ccc(CCS(=O)(=O)c3ccccc3)cc12`, for which the Potency result in assay [1], in [2], in [3], in assay [18], in [5] and in assay [6] was “inactive” throughout. For the same molecule, the Potency entry in assay [7], in assay [8], in assay [9], in assay [10], in assay [13] and in assay [14] was “inactive” in each case. Further, the Potency result in assay [15], in assay [16] and in assay [17] was “inactive” each time. Moreover, the call in assay [4] and in [11] was inactive. The activity change, positive = activation in [19] was -4.97% [at 42.5 µM]. Moreover, the max response in [12] is 3.35%.
